From PubChem BioAssay AID1645855 (Buhrlage Lab, Dana-Farber Cancer Institute and Novartis …, 2021)
Screen size: about 47,000 compounds; about 3,100 (6.6%) were called active. No stated cut-off is given here; in the data, active means inhibition above about 30%; inactive means the rest. The list comes from a sample in which actives are over-represented; it also holds similar structures and randomly drawn compounds.

Target: Ubiquitin carboxyl-terminal hydrolase 17-like protein 5 (Homo sapiens) (UniProt A8MUK1)
Sequence (A8MUK1 whole entry, looked up): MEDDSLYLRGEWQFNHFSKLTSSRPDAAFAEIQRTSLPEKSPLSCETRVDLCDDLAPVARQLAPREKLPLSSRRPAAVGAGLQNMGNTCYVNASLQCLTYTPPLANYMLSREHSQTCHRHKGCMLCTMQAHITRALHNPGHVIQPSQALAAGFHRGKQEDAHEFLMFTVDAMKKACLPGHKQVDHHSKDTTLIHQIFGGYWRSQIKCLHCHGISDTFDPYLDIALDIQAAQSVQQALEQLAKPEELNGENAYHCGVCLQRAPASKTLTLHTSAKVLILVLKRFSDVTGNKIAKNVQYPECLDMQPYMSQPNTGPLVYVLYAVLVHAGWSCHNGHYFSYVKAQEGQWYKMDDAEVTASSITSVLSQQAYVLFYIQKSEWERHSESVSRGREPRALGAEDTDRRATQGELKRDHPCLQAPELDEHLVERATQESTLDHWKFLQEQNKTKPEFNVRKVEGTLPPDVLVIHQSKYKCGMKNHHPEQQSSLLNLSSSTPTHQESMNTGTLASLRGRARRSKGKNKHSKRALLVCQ
Experiment: inhibitors of human USP17 deubiquitinase (AID 1645855)
Conditions: purified USP17, Ub-rhodamine cleavage fluorescence, 3 h; at 50 µM; active compounds read high

inhibition, inactive:
CCN(CC)c1nc2ccccc2nc1C(=O)Nc1ccc(N2CCOCC2)cc1 -6.91%, CNC(=O)c1sc2nccnc2c1C1CCN(c2ccncn2)CC1 -8.22%, CC(=O)N1CC[C@H]2COC(=O)N(Cc3ccccc3)[C@@H]2C1 5.56%, Cc1cc(=O)n(CC(=O)Nc2ccc(F)cc2C)c(N2CCCC2)n1 16.9%, COc1ccc(NC(=O)CSc2ncccc2C(=O)N2CCC(Cc3ccccc3)CC2)cc1OC 11%, Cc1ccc(CN2CCC(N3CCN(C(=O)c4c(C)nn(C)c4C)CC3=O)CC2)cc1 2.05%, O=C(Cc1cccc2ccccc12)Nc1nc2ccc(F)cc2s1 23.9%, CC(=O)c1ccc(NC(=O)C(C)Sc2nnc(COc3ccc(C)cc3)n2Cc2ccccc2)cc1 (configuration not stated) 7.66%, CCCCn1c(=O)[nH]c2cc(-c3nc(-c4ccccn4)no3)ccc2c1=O -20.4%, COc1ccc(-c2cc(C(=O)N3CCCC3c3cc(C)on3)no2)cc1 (configuration not stated) 0.23%, O=C(C1CCCN(S(=O)(=O)N2CCOCC2)C1)N1CCN(Cc2ccccc2)CC1 (configuration not stated) -0.311%, COCCNC(=O)C(Cc1ccccc1)N1Cc2ccccc2C1=O (configuration not stated) 4.85%, CC1CCCN(C(=O)c2cc(S(=O)(=O)N3CCCCC3)ccc2Cl)C1 (configuration not stated) -1.66%, O=C(c1sc2cnccc2c1-n1cccc1)N1CCc2ccccc2C1 8.13%, N#Cc1cccc(NC(=O)COC(=O)c2cc3ccccc3oc2=O)c1 3.87%, Cc1ccc2nc(CCC(=O)NCc3ccc(F)cc3F)n(C)c(=O)c2c1 10.9%, Cc1ccn2c(NCCc3ccccc3)c(-c3ccc(O)cc3)nc2c1 20.5%, COc1cccc(C(=O)N2CCC(c3nc4ccncc4n3C)C2)c1 (configuration not stated) 10%, Cc1cccc(NS(=O)(=O)c2ccc3nnc(C)n3c2)c1 4.3%, CC(C)C(=O)Nc1nc2cc(NS(=O)(=O)c3ccccc3)ccc2s1 4.36%, CC(C)[C@H](NC(=O)N1CCn2c1nc1ccccc12)C(=O)NCCc1ccccc1 -12.9%, COc1cccc(NS(=O)(=O)c2ccc(-c3coc(C)n3)cc2)c1 0.103%, CCN1[C@H]2CCN(C(=O)C3(C#N)CC3)CC[C@@H]2Oc2ccccc2S1(=O)=O -12.7%, COc1ccc(CCNC(=O)CSc2cn(CCNC(=O)c3ccccc3C)c3ccccc23)cc1OC 18.8%, O=C(NCc1ccco1)c1ccc2c(=O)nc3c(-c4ccc(F)cc4)n[nH]n3c2c1 11.8%, O=C(Nc1ccc(F)cc1F)c1cnn2c3c(cnc12)CCCCC3 -3.64%, CN(CC(=O)Nc1cccc(C(F)(F)F)c1)Cc1nc2ccccc2c(=O)[nH]1 -13.9%, Cc1ocnc1C(=O)N[C@@H]1C[C@@H](Oc2ccccc2)[C@H](O)[C@H]1N1CCOCC1 9.29%, CCOC(=O)c1cnn(-c2ncc(C(=O)OC)c(C(F)(F)F)n2)c1C(F)(F)F 3.18%, Cc1cccc(C)c1NS(=O)(=O)c1ccc(N2CCCC2=O)cc1 -8.71%, Cn1c(=O)c2c(nc(N3CCN(C(=O)c4ccco4)CC3)n2CCSc2nc3ccccc3s2)n(C)c1=O 0.301%, COc1cccc(-c2cn3c4c(=O)n(C)c(=O)n(C)c4nc3n2-c2ccc(OC)c(OC)c2)c1 20.6%, O=C(CSc1ncc(-c2ccc(F)cc2)[nH]1)N1CCCC1 2.63%, COc1ccccc1CNC(=O)c1ccc2c(c1)CCN2C(=O)C1CC1 -10.3%, COc1ccc2[nH]cc(CCNC(=O)Cc3csc(-c4cc(OC)c(OC)c(OC)c4)n3)c2c1 8.14%, O=S1(=O)c2ccccc2O[C@H]2CCN(c3ncccn3)CC[C@@H]2N1Cc1cccnc1 -37.6%, Cn1c(=O)c2c(SCC(=O)N3CCC(Cc4ccccc4)CC3)nc(-c3cccs3)nc2n(C)c1=O 2.08%, Cc1ccc(C)c(S(=O)(=O)Nc2ccc(C(=O)NCc3ccc(F)cc3)cc2)c1 -4.3%, Cc1ccn2cc(-c3ccc(NS(=O)(=O)c4cc(C)c(C)cc4C)cc3)nc2n1 -32.9%, CCn1cc(CN2C[C@@H](O)[C@H](NC(=O)c3ccccn3)C2)c(C)n1 12.4%, CCc1nc(SCC(=O)Nc2cc(Cl)ccc2Cl)c2oc3ccccc3c2n1 20.6%, CC(=O)NC(Cc1ccccc1C)C(=O)NC1CCN(C(=O)Nc2cccc(C)c2)CC1 (configuration not stated) 1.56%, O=C(CSc1ncnc2nc[nH]c12)NC1CCCCC1 -12.5%, CCn1nccc1C1CCCN1C(=O)Nc1ccc(Cl)cc1 (configuration not stated) 1.51%, O=C(Nc1ccc2oc(-c3ccccc3)nc2c1)c1cccc(-n2cnnc2)n1 -0.426%, Cc1cc(C(=O)Nc2cccc(F)c2)cc2c1N(C)S(=O)(=O)c1ccccc1-2 5.77%, O=C(c1ccc(Br)o1)N(Cc1cccc(F)c1)c1ccccn1 12.8%, CCc1nnc(NC(=O)C2CCN(C(=O)c3ccc(F)cc3)CC2)s1 5.9%, O=C(CC(NCc1cccnc1)C(=O)O)Nc1ccccc1 (configuration not stated) 6.61%, O=C(NCC1CC1)c1ccc2c(c1)nc1n2CCN(Cc2ccccn2)C1=O -18.5%, O=C(CSc1nccn1C1CCCCC1)Nc1ccccc1F 20.2%, Cc1ccc(Nc2nc(O)c(CC(=O)Nc3ccc(C(C)C)cc3)s2)cc1C 6.68%, O=C(O)COCC(=O)Nc1scc2c1c(=O)oc1ccccc12 15.1%, COCC(=O)OCc1cc(=O)oc2cc(O)ccc12 14.9%, COc1ccc(C2C3=C(CC(c4ccc(Cl)cc4)CC3=O)Nc3ccccc3N2C(=O)c2ccc(Cl)c(Cl)c2)cc1 (configuration not stated) -7.25%, c1cc2c(cc1-c1nn[nH]n1)OCO2 -14.4%, CCN1C[C@@]23CN(C(=O)c4ccc(OC)cc4)C[C@@H](C[C@@H]2S1(=O)=O)O3 0.859%, O=c1c2cnc(N3CCCCC3)nc2ccn1Cc1cccnc1 -8.83%, COc1cccc(NC(=O)c2nn(-c3ccc(F)cc3)c(OC)cc2=O)c1 -0.739%, Cc1oc(C2CCC2)nc1C(=O)NCCc1c[nH]c2ccccc12 7.03%, O=C(CCCn1c(=O)c2ccccc2n(Cc2ccccc2F)c1=O)NC1CCCC1 21.6%, Cc1ccc(N(C)C(=O)CCn2cnc3ccccc3c2=O)cc1 -3.3%, CCNC(=O)c1cccc(Nc2c(-c3ccc(Cl)cc3)nc3cnccn23)c1 -21.3%, CN1CCCCC[C@@H]2[C@@H]1C[C@@H](Cc1ccccc1)N2C(=O)c1cc(C2CC2)[nH]n1 14.4%, Cn1cc(CN2CCC3(CC2)Nc2cc(Cl)ccc2C2=NCCN23)cn1 -4.3%, CCCNC(=O)c1ccc(Nc2cc(C)nc3nc(-c4cccnc4)nn23)cc1 7.85%, O=C(O)C1CCCN1C(=O)C1CCN(S(=O)(=O)c2ccccc2)CC1 (configuration not stated) 0.0755%, Nc1nc(COC(=O)c2ccoc2)nc(Nc2ccccc2)n1 -3.92%

inhibition, active:
Cc1cc(NC(=O)COC(=O)c2cccc(C)c2O)ccc1Br 37%, O=C(COC(=O)c1ccc2[nH]c3c(c2c1)CCCC3)Nc1ccc(N2CCOCC2)cc1 31%, Cc1ccc(-c2noc(-c3cccc(OCC(=O)N(C)C)c3)n2)cc1 50.7%, COc1cc(Cl)c(NC(=O)c2cc(-c3ccccn3)n[nH]2)c(OC)c1 47.4%, CC(C)(C)c1nn(-c2ccccc2)c2[nH]c(=O)c(CNCCc3ccccc3)cc12 31.9%, O=C(CCc1csc(NC(=O)c2ccc(=O)[nH]c2)n1)NCCc1c[nH]c2ccccc12 36.5%, CC(OC(=O)c1cn(-c2ccccc2)nc1-c1cccnc1)C(=O)Nc1cccc(S(=O)(=O)N(C)C)c1 (configuration not stated) 41.1%, COc1ccc(CNC(=O)c2ccccc2-c2ncc(-c3ccccc3)o2)cc1 37.9%, CN1CCc2c(sc3nc(SCCc4ccccc4)n(-c4ccccc4)c(=O)c23)C1 41.9%, CC(C)Cc1nc2sc3c(NCc4ccco4)ncnc3c2c2c1CCC2 43.3%, Cc1nc(-c2cccc(NC(=O)C3CCN(c4ccccc4)C3=O)c2)no1 (configuration not stated) 52.3%, O=c1[nH]c(-c2ccccn2)nc2c1CCN(Cc1cnn(-c3ccc(F)cc3)c1)C2 43.5%, COc1ccc(CNC(=O)c2ccccc2N2C(=O)N3CCc4c([nH]c5ccccc45)[C@@]3(C)C2=O)cc1 56.3%, CCCc1cc(=O)oc2cc(OCC(=O)NCc3ccc(OC)cc3)ccc12 30.6%, CC(C)NC(=O)CN1C(=O)CC(C)Sc2ccc(S(=O)(=O)N3CCCCC3)cc21 (configuration not stated) 43.8%, O=C(COc1cccc2ccc(N3CCC(Cc4ccccc4)CC3)nc12)Nc1cccc(F)c1 46.2%, O=C(Nc1nc(-c2ccc3c(c2)CCN3C(=O)c2ccccc2F)cs1)c1cccnc1 77.7%, C=C1CCC2[C@](C)(CCC[C@]2(C)C(=O)OC)[C@H]1CCc1ccoc1C[N+](C)(C)Cc1ccccc1 (some centres not stated) 31.1%, C/C=C(\Cl)C1=CC(=O)[C@]23C[C@H]2[C@@]2(C)CO[C@@]1(O)[C@@]3(O)O2 68.6%
